Reference: PubChem BioAssay (NCI)
“And” between values parts separate entries of the source, which are not always exact repeats. Equal values may be shown once. About 83,000 compounds went through this panel and 20% of them were active in at least one assay; those are over-represented in the sample as a whole.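 A percent growth of 40 corresponds to 60% growth inhibition; 0 means no net growth; -100 means all cells died. Active threshold: below 10.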 The source made the active and inactive calls.

What was measured:
Assay in all cases: NCI-60 one-dose screen, 48 h (100 = growth as untreated, 0 = no growth, -100 = all killed)
HCT-15 colon = test system: HCT-15 colon
HT29 colon = test system: HT29 colon
SNB-75 CNS = test system: SNB-75 CNS
SNB-19 CNS = test system: SNB-19 CNS
U251 CNS = test system: U251 CNS
PC-3 prostate = test system: PC-3 prostate
SK-MEL-5 melanoma = test system: SK-MEL-5 melanoma
UACC-62 melanoma = test system: UACC-62 melanoma
LOX IMVI melanoma = test system: LOX IMVI melanoma
SK-MEL-28 melanoma = test system: SK-MEL-28 melanoma
SK-MEL-2 melanoma = test system: SK-MEL-2 melanoma
EKVX NSCLC = test system: EKVX NSCLC
SN12C renal = test system: SN12C renal
UO-31 renal = test system: UO-31 renal
TK-10 renal = test system: TK-10 renal
ACHN renal = test system: ACHN renal
CAKI-1 renal = test system: CAKI-1 renal
A498 renal = test system: A498 renal
CCRF-CEM leukemia = test system: CCRF-CEM leukemia
MOLT-4 leukemia = test system: MOLT-4 leukemia

Measured: growth

O=Nc1ccc(O)cc1
inactive: HCT-15 colon; 10 µM unless noted 89.3% and 92.3% | HT29 colon; 10 µM unless noted 97.4% and 97.5% | SNB-75 CNS; 10 µM unless noted 95.6% | SNB-19 CNS; 10 µM unless noted 106% and 99.3% | U251 CNS; 10 µM unless noted 101% and 94.2% | PC-3 prostate; 10 µM unless noted 85.1% and 90% | SK-MEL-5 melanoma; 10 µM unless noted 98% and 109% | UACC-62 melanoma; 10 µM unless noted 90.2% and 93.4% | LOX IMVI melanoma; 10 µM unless noted 90.8% and 82.3% | SK-MEL-28 melanoma; 10 µM unless noted 113% | SK-MEL-2 melanoma; 10 µM unless noted 96.7% and 109% | EKVX NSCLC; 10 µM unless noted 91.6% and 105% | SN12C renal; 10 µM unless noted 96.1% and 97.3% | UO-31 renal; 10 µM unless noted 90.7% and 62.9% | TK-10 renal; 10 µM unless noted 107% and 105% | ACHN renal; 10 µM unless noted 81.3% and 75% | CAKI-1 renal; 10 µM unless noted 97.9% | A498 renal; 10 µM unless noted 122% and 130% | CCRF-CEM leukemia; 10 µM unless noted 75.4% and 56.1% | MOLT-4 leukemia; 10 µM unless noted 82.5% and 89.2%

Cc1[nH]c(-c2nc3ccccc3[nH]2)c(C)c1C(=O)NC(C)C1CCCCC1 (stereo not drawn)
active: HCT-15 colon; 100 µM -80.6% | HT29 colon; 100 µM -38.4% | SNB-19 CNS; 100 µM -94.7% | U251 CNS; 100 µM -64.5% | PC-3 prostate; 100 µM -58.3% | SK-MEL-5 melanoma; 100 µM -99.6% | UACC-62 melanoma; 100 µM -96.5% | SK-MEL-28 melanoma; 100 µM -94.9% | SK-MEL-2 melanoma; 100 µM -81.6% | EKVX NSCLC; 100 µM -84.9% | SN12C renal; 100 µM -89.7% | UO-31 renal; 100 µM -97.8% | TK-10 renal; 100 µM -91% | ACHN renal; 100 µM -90.9% | CAKI-1 renal; 100 µM -97.2% | A498 renal; 10 µM unless noted -93.3% [100 µM] | CCRF-CEM leukemia; 100 µM -72.7%
inactive: HCT-15 colon; 10 µM 69% | HT29 colon; 10 µM 94.8% | SNB-19 CNS; 10 µM 86.6% | U251 CNS; 10 µM 96.7% | PC-3 prostate; 10 µM 78.5% | SK-MEL-5 melanoma; 10 µM 80.2% | UACC-62 melanoma; 10 µM 78.1% | LOX IMVI melanoma; 10 µM unless noted 84.7% | SK-MEL-28 melanoma; 10 µM 89.2% | SK-MEL-2 melanoma; 10 µM 87.2% | EKVX NSCLC; 10 µM 93.2% | SN12C renal; 10 µM 86.1% | UO-31 renal; 10 µM 89% | TK-10 renal; 10 µM 103% | ACHN renal; 10 µM 99% | CAKI-1 renal; 10 µM 85.8% | CCRF-CEM leukemia; 10 µM 81.3%

Nc1cc2c(cc1N)-c1ccccc1C2
inactive: HCT-15 colon; 10 µM unless noted 85.9% and 94.3% | HT29 colon; 10 µM unless noted 96.6% and 105% | SNB-75 CNS; 10 µM unless noted 71.4% and 91.6% | SNB-19 CNS; 10 µM unless noted 97.7% and 115% | U251 CNS; 10 µM unless noted 89.9% and 89.5% | PC-3 prostate; 10 µM unless noted 85% and 105% | SK-MEL-5 melanoma; 10 µM unless noted 95.7% and 97.1% | UACC-62 melanoma; 10 µM unless noted 85.3% and 109% | LOX IMVI melanoma; 10 µM unless noted 97.5% and 93.3% | SK-MEL-28 melanoma; 10 µM unless noted 115% and 116% | SK-MEL-2 melanoma; 10 µM unless noted 86.3% and 111% | EKVX NSCLC; 10 µM unless noted 67.1% and 68% | SN12C renal; 10 µM unless noted 75.7% and 101% | UO-31 renal; 10 µM unless noted 58.8% and 73.1% | TK-10 renal; 10 µM unless noted 108% | ACHN renal; 10 µM unless noted 82.6% and 88.3% | CAKI-1 renal; 10 µM unless noted 56.8% and 79.8% | A498 renal; 10 µM unless noted 88.2% and 103% | CCRF-CEM leukemia; 10 µM unless noted 18.9% and 30.8%

CC1CCCC(=O)O1 (stereo not drawn)
inactive: HCT-15 colon; 10 µM unless noted 94.8% and 99.7% | HT29 colon; 10 µM unless noted 106% and 99.8% | SNB-75 CNS; 10 µM unless noted 83.3% and 95.6% | SNB-19 CNS; 10 µM unless noted 111% | U251 CNS; 10 µM unless noted 102% and 104% | PC-3 prostate; 10 µM unless noted 96.2% and 95.1% | SK-MEL-5 melanoma; 10 µM unless noted 102% and 108% | UACC-62 melanoma; 10 µM unless noted 109% and 101% | LOX IMVI melanoma; 10 µM unless noted 96.3% and 97.2% | SK-MEL-28 melanoma; 10 µM unless noted 99.5% and 113% | SK-MEL-2 melanoma; 10 µM unless noted 103% and 107% | EKVX NSCLC; 10 µM unless noted 102% | SN12C renal; 10 µM unless noted 111% | UO-31 renal; 10 µM unless noted 92.8% and 76.7% | TK-10 renal; 10 µM unless noted 103% and 108% | ACHN renal; 10 µM unless noted 99.2% and 100% | CAKI-1 renal; 10 µM unless noted 95.7% and 102% | A498 renal; 10 µM unless noted 110% and 97.8% | CCRF-CEM leukemia; 10 µM unless noted 111%

CCc1ccccc1-n1c(N)c(C#N)c(-c2ccc(OC)c(OC)c2)c(C#N)c1=O
inactive: HCT-15 colon; 10 µM 101% | HCT-15 colon; 100 µM 81.2% | HT29 colon; 10 µM 110% | HT29 colon; 100 µM 102% | SNB-75 CNS; 10 µM 98% | U251 CNS; 10 µM 101% | PC-3 prostate; 10 µM 110% | PC-3 prostate; 100 µM 14.2% | SK-MEL-5 melanoma; 10 µM 113% | SK-MEL-5 melanoma; 100 µM 67.1% | UACC-62 melanoma; 10 µM 105% | UACC-62 melanoma; 100 µM 35% | LOX IMVI melanoma; 10 µM 104% | LOX IMVI melanoma; 100 µM 57.8% | SK-MEL-28 melanoma; 10 µM 124% | SK-MEL-28 melanoma; 100 µM 54% | SK-MEL-2 melanoma; 10 µM 108% | SK-MEL-2 melanoma; 100 µM 38% | EKVX NSCLC; 10 µM 106% | EKVX NSCLC; 100 µM 29.1% | SN12C renal; 10 µM 109% | SN12C renal; 100 µM 19.8% | UO-31 renal; 10 µM 85.2% | UO-31 renal; 100 µM 37.1% | TK-10 renal; 10 µM 114% | ACHN renal; 10 µM 95.8% | ACHN renal; 100 µM 16.1% | CAKI-1 renal; 10 µM 97.5% | CAKI-1 renal; 100 µM 50.3% | A498 renal; 10 µM 120% | A498 renal; 100 µM 42.6% | CCRF-CEM leukemia; 10 µM 112% | CCRF-CEM leukemia; 100 µM 101% | MOLT-4 leukemia; 10 µM 95.7% | MOLT-4 leukemia; 100 µM 111%
active: SNB-75 CNS; 100 µM -43% | U251 CNS; 100 µM 8.35% | TK-10 renal; 100 µM 2.47%

CN(C)CCCNC1=C(Cl)C(=O)c2ccccc2C1=O
67.1% (inactive) and -98.3% (active): SN12C renal; 10 µM unless noted
active: HCT-15 colon; 10 µM unless noted -62.2% and -49.3% | HT29 colon; 10 µM unless noted -26% and -31.7% | U251 CNS; 10 µM unless noted -63% and -94.2% | SK-MEL-5 melanoma; 10 µM unless noted -94.2% and -100% | LOX IMVI melanoma; 10 µM unless noted -43.5%
87.6% (inactive) and -34.4% (active): SK-MEL-2 melanoma; 10 µM unless noted
53.1% (inactive) and -9.85% (active): SNB-19 CNS; 10 µM unless noted
28.6% (inactive) and -13.8% (active): UACC-62 melanoma; 10 µM unless noted
inactive: SNB-75 CNS; 10 µM unless noted 64.1% and 47.8% | PC-3 prostate; 10 µM unless noted 56.8% and 53.6% | SK-MEL-28 melanoma; 10 µM unless noted 83.2% and 83.7% | UO-31 renal; 10 µM unless noted 73.8% and 47.6% | TK-10 renal; 10 µM unless noted 120% and 116% | ACHN renal; 10 µM unless noted 92.7% and 92.5% | CAKI-1 renal; 10 µM unless noted 91.3% and 104% | A498 renal; 10 µM unless noted 103% and 85.4% | CCRF-CEM leukemia; 10 µM unless noted 80% and 81.3%
30.2% (inactive) and -44.6% (active): EKVX NSCLC; 10 µM unless noted

OC(CSc1ccccc1)CN1CCN(c2cccc(Cl)c2)CC1 (stereo not drawn)
inactive: HCT-15 colon; 10 µM unless noted 105% and 101% | HT29 colon; 10 µM unless noted 104% and 96.5% | SNB-75 CNS; 10 µM unless noted 91.7% and 102% | SNB-19 CNS; 10 µM unless noted 100% and 111% | U251 CNS; 10 µM unless noted 95% and 102% | PC-3 prostate; 10 µM unless noted 92.9% and 97.8% | SK-MEL-5 melanoma; 10 µM unless noted 97.4% and 96.8% | UACC-62 melanoma; 10 µM unless noted 92.2% and 96.9% | LOX IMVI melanoma; 10 µM unless noted 96.7% and 96.3% | SK-MEL-28 melanoma; 10 µM unless noted 103% and 99.1% | SK-MEL-2 melanoma; 10 µM unless noted 98.3% and 100% | EKVX NSCLC; 10 µM unless noted 102% and 99% | SN12C renal; 10 µM unless noted 94.3% and 103% | UO-31 renal; 10 µM unless noted 76% and 75% | TK-10 renal; 10 µM unless noted 101% and 112% | ACHN renal; 10 µM unless noted 103% and 101% | CAKI-1 renal; 10 µM unless noted 92.2% and 87.9% | A498 renal; 10 µM unless noted 116% and 89.9% | CCRF-CEM leukemia; 10 µM unless noted 92.5% and 98.1% | MOLT-4 leukemia; 10 µM unless noted 76.1% and 94.9%

CCN(CC)CCCC(C)Nc1cnc(C(=O)Nc2cc(F)cc3cccnc23)cn1 (stereo not drawn)
36.6% (inactive) and -2.97% (active): ACHN renal; 10 µM unless noted
70% (inactive) and -92.2% (active): SK-MEL-5 melanoma; 10 µM unless noted
0.997% (active) and 17.5% (inactive): UACC-62 melanoma; 10 µM unless noted
50.3% (inactive) and -76.1% (active): U251 CNS; 10 µM unless noted
29.1% (inactive) and -91.5% (active): UO-31 renal; 10 µM unless noted
36.7% (inactive) and -38.3% (active): CAKI-1 renal; 10 µM unless noted
83.1% (inactive) and -87.9% (active): SNB-19 CNS; 10 µM unless noted
65.7% (inactive) and -54.3% (active): SNB-75 CNS; 10 µM unless noted
54.5% (inactive) and 1.53% (active): SN12C renal; 10 µM unless noted
24.5% (inactive) and -32.9% (active): HCT-15 colon; 10 µM unless noted
inactive: SK-MEL-28 melanoma; 10 µM unless noted 63.2% and 22.7% | SK-MEL-2 melanoma; 10 µM unless noted 96.7% and 50% | EKVX NSCLC; 10 µM unless noted 73.3% and 19.2% | A498 renal; 10 µM unless noted 63%
61% (inactive) and -52.7% (active): PC-3 prostate; 10 µM unless noted
63.7% (inactive) and -48.8% (active): TK-10 renal; 10 µM unless noted
33.3% (inactive) and -48.5% (active): LOX IMVI melanoma; 10 µM unless noted
11.8% (inactive) and 5.33% (active): HT29 colon; 10 µM unless noted
19.7% (inactive) and 3.49% (active): CCRF-CEM leukemia; 10 µM unless noted
